From PubChem BioAssay AID1224860 (National Center for Advancing Translational Sciences (NCATS), 2016)
Inconclusive results are not listed. A number with no mark means an inactive call. Active and inactive are the calls of the source. Calls come from the whole dose curve; as a rule, active = well fitted cell-killing curve with a large enough effect; inconclusive = small, poorly fitted or top-dose-only effect; inactive = flat fitted curve, though single readings scatter.

Test: Compound cytotoxicity measured by an ATP content assay as a counter-screen for lead compounds in human iPSC derived neural progenitor cells (hNPCs)
Details: human iPSC-derived NPC viability, ATP luminescence; series mostly up to 46.1 µM; activity, negative = cytotoxicity: at the top concentration
Experimental: National Center for Advancing Translational Sciences [NCATS] Johns Hopkins University School of Medicine Florida State University Assay Overview: Many compounds can cause cytotoxicity at high compound concentrations. […] The compound cytotoxicity may also cause side effects or toxicity in human. Thus, the compound cytotoxicity needs to be measured in each cell type and each compound incubation time - same as these in the compound screening assay. The compound cytotoxicity can be measured by cell viability assays such as the ATP content assay. We use an ATP content assay kit for cell viability measurement. It measures ATP content (level) in human iPSC derived neural progenitor cells (hNPCs) using a luminescence readout that is proportional to viable cell numbers. Decrease in the luminescence signal after the compound treatment indicates reduced cell viability and cell death caused by compound treatment.
Assay Protocol Summary: The medium for hNPCs consists of DMEM/F12, N2 supplement (ThermoFisher, Cat.# 17502048), NEAA (ThermoFisher, Cat. # 11140050), 2 ug/ml heparin, 2 uM cyclopamine, and B27 (ThermoFisher, Cat. # 17504044). The ATP content assay kit (PerkinElmer, Cat.# 6016731) was used to determine cell viability. The reagent was reconstituted and prepared as described by the manufacturer. Cells were seeded in 384- or 1536-well assay plates and cultured at 37 C with 5% CO2 for 16 to 20 hours. The typical cell seeding density in the 1536-well plate assay is 350 cells/well in 3 ul medium for hNPCs in the tissue cultured treated/PDL coated plates. Compounds were added to cells and incubated for a specific time such as 6, 24, or 72 hours before addition of the reagent mixture of the ATP content assay kit at 1:1 ratio. After incubation at room temperature for 10 minutes, the luminescence intensity in assay plates was measured using a ViewLux plate reader (PerkinElmer). […] The percentage inhibitions of the decreased cell viability by small molecules were then calculated that indicate compound cytotoxicity.

| Structure (SMILES) | activity, negative = cytotoxicity [%] | Potency |
| --- | --- | --- |
| O=C1CCC[C@@H]2[C@H]3CCCN4CCC[C@@H](CN12)[C@@H]34 | -6.59 | – |
| CN1CC[C@@]2(C)c3cc(OC(=O)Nc4ccccc4)ccc3N(C)[C@@H]12 | -15.7 | – |
| Cc1ccc([N+](=O)[O-])[c]2c1[O][Hg]2 | – | 869 nM (active) |
| CC(O)CN1CCN(CC(=O)[O-])CCN(CC(=O)[O-])CCN(CC(=O)[O-])CC1.[Gd+3] (stereo not drawn) | 5.47 | – |
| O=c1c2ccccc2[se]n1-c1ccccc1 | – | 12300 nM (active) |
| CC(C)[C@H]1C(=O)N[C@H](CO)Cc2c[nH]c3cccc(c23)N1C | -7.67 | – |
| S=C(SSC(=S)N1CCCCC1)N1CCCCC1 | – | 245 nM (active) |
| Oc1ccc([C@H]2CNCc3c2ccc(O)c3O)cc1O | -5.13 | – |
| COC1(CS(=O)c2ccccc2)CCN(CCc2c[nH]c3ccc(F)cc23)CC1 (stereo not drawn) | 0.672 | – |
| COP(=S)(OC)SCN1C(=O)c2ccccc2C1=O | -12.2 | – |
| CC(C)[N+](C)(CCC(C(N)=O)(c1ccccc1)c1ccccc1)C(C)C | 1.39 | – |
| CC(C)N[C@@H]1CCn2c(=O)[nH]c3cccc(c32)[C@@H]1O | -2.56 | – |
| O=C1C=CC[C@@H]2[C@H]3CCCN4CCC[C@@H](CN12)[C@@H]34 | 4.73 | – |
